Experimental data as given in PubChem BioAssay (EPA / NIEHS).
Inconclusive results are not listed. Active and inactive are the calls of the source. How the source made its calls: active means hit-call score of the fitted dose curve at least 0.9, where 1 is the maximum; inconclusive means response in the unintended direction; inactive means score below 0.9.

What follows are compounds tested on Glyceraldehyde-3-phosphate dehydrogenase (Homo sapiens) (UniProt P04406) (assay: CLD_GAPDH_48hr: CellzDirect (CLD) Gene Expression Assay for Baseline Control (Glyceraldehyde 3-phosphate dehydrogenase) at 48 hours (AID 2283706);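 further: active means higher GAPDH mRNA than DMSO vehicle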).
Sequence of Glyceraldehyde-3-phosphate dehydrogenase (Homo sapiens) (P04406 whole entry, looked up): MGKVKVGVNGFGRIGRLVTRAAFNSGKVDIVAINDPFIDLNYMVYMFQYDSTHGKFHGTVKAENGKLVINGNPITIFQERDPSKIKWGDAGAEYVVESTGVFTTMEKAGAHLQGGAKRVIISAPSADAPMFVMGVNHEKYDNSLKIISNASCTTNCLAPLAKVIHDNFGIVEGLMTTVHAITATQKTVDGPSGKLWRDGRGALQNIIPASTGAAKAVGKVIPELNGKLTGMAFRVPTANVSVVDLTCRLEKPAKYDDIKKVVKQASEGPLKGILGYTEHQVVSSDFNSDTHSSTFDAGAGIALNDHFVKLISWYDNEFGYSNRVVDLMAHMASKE
Description: CLD_48hr is a cell-based, multiplexed-readout assay that uses hepatocyte, a human liver primary cell, with measurements taken at 48 hours after chemical dosing in a 96-well plate.CLD_GAPDH_48hr is one of 16 assay component(s) measured or calculated from the CLD_48hr assay. It is designed to make measurements of mRNA induction, a form of inducible reporter, as detected with chemiluminescence signals by Quantitative Nuclease Protection Assay (qNPA) technology.Data from the assay component CLD_GAPDH_48hr was analyzed at the endpoint, CLD_GAPDH_48hr, in the positive analysis fitting direction relative to DMSO as the negative control and baseline of activity. Using a type of inducible reporter, gain-of-signal activity can be used to understand changes in the reporter gene as they relate to the gene GAPDH. Furthermore, this assay endpoint can be referred to as a secondary readout, because this assay has produced multiple assay endpoints where this one serves a background control function. To generalize the intended target to other relatable targets, this assay endpoint is annotated to the background measurement intended target family, where subfamily is baseline control.
Human hepatocyte cultures were treated daily for two consecutive days with fresh dosing solutions containing appropriate concentrations of the 320 ToxCast chemicals (chemical identities were blinded to CellzDirect and other ToxCast collaborators), vehicle control (0.2% DMSO), and positive control inducers as summarized in Table 1. Due to the large number of treatment groups and chemicals examined, the ToxCast chemicals were divided into two groups (spanning two independent cultures of hepatocytes from separate donor preparations (Hu778: ToxCast plates 1 and 2; Hu776: ToxCast plates 3 and 4). Each preparation of human hepatocyte cultures was treated with respective vehicle control, medium only control, set of six positive controls/reference chemicals for the five hepatic receptor pathways, and a subset of eight of the ToxCast chemicals (indoxacarb, pyrithiobac-sodium, norflurazon, cyhalofop-butyl, methomyl, thiram, acetochlor, and propiconazole). These replicate data, coupled with internal replicates designed within the blinded ToxCast chemical library, provided additional data to evaluate interindividual differences between hepatocyte preparations and their potential impact on chemical profiles.Cell morphology and integrity were evaluated using phase-contrast microscopy as an indicator of hepatocyte cell health (Tyson & Green, 1987). Cultures for each treatment group (i.e., media, vehicle [0.2% DMSO], positive control inducers [multiple concentrations], and the ToxCast chemicals [multiple concentrations]) were observed and cell morphology was assessed relative to vehicle control cultures at each harvest time point (0, 6, 24, or 48 h). […] Images were evaluated at the conclusion of the study to assess changes in cell integrity and account for the effects of chemical exposure on uncharacteristic changes in concentration-dependent gene expression profiles. The results from these determinations of apparent cytotoxicity were annotated (yes/no) alongside the corresponding qNPA data for reference.At the conclusion of each treatment period, hepatocyte cultures (96-well) were washed with 1 volume of HBSS, lysed by addition of 25 ul ArrayPlate lysis buffer (HTG, Tucson, AZ), and 70 ul/well of Denaturation Oil, denatured by incubation at 95C for 10 min, and frozen at approximately -70C until analysis by nuclease protection assay (qNPA) (Roberts et al., 2007). For qNPA analysis, cell lysates were thawed at 50C for approximately 30 min, qNPA probes were added, and samples were incubated at 95C for 10 min to begin the detection process by denaturing the target RNA, dissociating the duplexes and secondary structure hybridization. At the conclusion of the hybridization period, S1 nuclease reagent was added to each sample to digest all nonprotected nucleotides at 50C for 60-90 min. […]
`C=CC1(C)OC(=O)N(c2cc(Cl)cc(Cl)c2)C1=O` (configuration not stated) was tested, and the outcome was “inactive”. With `COC(=O)C(C)Oc1ccc(Oc2ccc(Cl)cc2Cl)cc1` (configuration not stated) the outcome was “inactive”. In the case of `COc1nc(C)nc(NC(=O)NS(=O)(=O)c2ccccc2Cl)n1`, the outcome is reported as “inactive”. `CCCCNC(=O)n1c(NC(=O)OC)nc2ccccc21` was tested, and the outcome was “inactive”. In the case of `CCNc1nc(Cl)nc(NC(C)C)n1`, the outcome is reported as “inactive”. With `CNC(=O)ON=CC(C)(C)SC` the outcome was “inactive”. In the case of `CC1COC(Cn2cncn2)(c2ccc(Oc3ccc(Cl)cc3)cc2Cl)O1` (configuration not stated), the outcome is reported as “inactive”. With `CCCCC(CC)COC(=O)c1ccccc1C(=O)OCC(CC)CCCC` (configuration not stated) the outcome was “inactive”. `CNC(=S)S` was tested, and the outcome was “inactive”. In the case of `CC(C)(C)c1ccc(CSc2cnn(C(C)(C)C)c(=O)c2Cl)cc1`, the outcome is reported as “inactive”. `CCNc1nc(Cl)nc(NCC)n1` was tested, and the outcome was “inactive”. With `COP(=S)(OC)Oc1nc(Cl)c(Cl)cc1Cl` the outcome was “inactive”. In the case of `O=C(O)COc1nc(Cl)c(Cl)cc1Cl`, the outcome is reported as “inactive”. For `CN(C)C(=S)SSC(=S)N(C)C`, the outcome was “inactive”. With `CCOC(=O)CC(SP(=S)(OC)OC)C(=O)OCC` (configuration not stated) the outcome was “inactive”. `CCON=C(CC)C1=C(O)CC(c2c(C)cc(C)cc2C)CC1=O` (configuration not stated) was tested, and the outcome was “inactive”. `CC(Oc1ccc(Cl)cc1Cl)C(=O)O` (configuration not stated) was tested, and the outcome was “inactive”. `CCCCNC(=O)OCC#CI` was tested, and the outcome was “inactive”. `CCCCOC(=O)c1ccccc1C(=O)OCCCC` was tested, and the outcome was “inactive”. `Cc1ccc(-c2c(Cl)nc(C#N)n2S(=O)(=O)N(C)C)cc1` was tested, and the outcome was “inactive”. For `N#Cc1cc(Br)c(O)c(Br)c1`, the outcome was “inactive”. With `N#Cc1nn(-c2c(Cl)cc(C(F)(F)F)cc2Cl)c(N)c1S(=O)C(F)(F)F` (configuration not stated) the outcome was “inactive”.
